Laboratory results from PubChem BioAssay AID602295 (Broad Institute, 2012).
The source made the active and inactive calls.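 Rule for the calls: active = every separate test run called active, meaning the signal drops and a potency is fitted within twice the top valid dose; inconclusive = runs disagree, poor fit, or flat partial inhibition; inactive = all runs inactive, flat, opposite direction or too weak.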

Molecular target: Mitogen-activated protein kinase 3 (Homo sapiens) (UniProt P27361)
Experiment: ERK1 kinase inhibitors, dose response, selectivity assay for Dyrk1A inhibitor NFAT project, biochemical, ADP-Glo luminescence, cherry pick, set 2 (AID 602295)

Mitogen-activated protein kinase 3 (Homo sapiens), sequence (P27361 whole entry, looked up): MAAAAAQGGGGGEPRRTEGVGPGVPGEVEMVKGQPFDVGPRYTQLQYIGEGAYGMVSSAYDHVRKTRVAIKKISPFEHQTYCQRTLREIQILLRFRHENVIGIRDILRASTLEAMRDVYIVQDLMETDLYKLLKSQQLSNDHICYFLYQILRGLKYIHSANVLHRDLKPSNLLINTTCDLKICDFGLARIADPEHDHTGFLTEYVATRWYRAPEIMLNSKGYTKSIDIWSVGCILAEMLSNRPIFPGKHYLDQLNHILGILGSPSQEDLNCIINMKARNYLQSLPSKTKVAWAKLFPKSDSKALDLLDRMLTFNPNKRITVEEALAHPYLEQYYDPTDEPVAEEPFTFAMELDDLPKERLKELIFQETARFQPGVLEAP

Q: How did the outcome turn out when `COc1ccc2c(c1)[nH]c1c(C)nccc12` was run?
A: inactive
